Test results from PubChem BioAssay (NCATS).
Records with an inconclusive call do not appear. The source made the active and inactive calls. The call rests on the fitted dose curve; in most records, active means well fitted inhibition curve with a large enough effect; inconclusive means small, poorly fitted or top-dose-only effect; inactive means flat fitted curve, though single readings scatter.

What follows are compounds tested against Ubiquitin carboxyl-terminal hydrolase 1 (Homo sapiens) (UniProt O94782) (assay: Inhibitors of USP1/UAF1: Pilot qHTS (AID 504865;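 further: rhodamine fluorescence freed from ubiquitin-rhodamine substrate followed over time; top concentration of the series differs between compounds; nearly all actives have a fitted effect of over 35% in size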)). Conditions: purified USP1/UAF1, Ub-rhodamine cleavage fluorescence; series mostly up to 114 µM; activity change, negative = inhibition: at the top concentration.
Sequence of Ubiquitin carboxyl-terminal hydrolase 1 (Homo sapiens) (O94782 whole entry, looked up): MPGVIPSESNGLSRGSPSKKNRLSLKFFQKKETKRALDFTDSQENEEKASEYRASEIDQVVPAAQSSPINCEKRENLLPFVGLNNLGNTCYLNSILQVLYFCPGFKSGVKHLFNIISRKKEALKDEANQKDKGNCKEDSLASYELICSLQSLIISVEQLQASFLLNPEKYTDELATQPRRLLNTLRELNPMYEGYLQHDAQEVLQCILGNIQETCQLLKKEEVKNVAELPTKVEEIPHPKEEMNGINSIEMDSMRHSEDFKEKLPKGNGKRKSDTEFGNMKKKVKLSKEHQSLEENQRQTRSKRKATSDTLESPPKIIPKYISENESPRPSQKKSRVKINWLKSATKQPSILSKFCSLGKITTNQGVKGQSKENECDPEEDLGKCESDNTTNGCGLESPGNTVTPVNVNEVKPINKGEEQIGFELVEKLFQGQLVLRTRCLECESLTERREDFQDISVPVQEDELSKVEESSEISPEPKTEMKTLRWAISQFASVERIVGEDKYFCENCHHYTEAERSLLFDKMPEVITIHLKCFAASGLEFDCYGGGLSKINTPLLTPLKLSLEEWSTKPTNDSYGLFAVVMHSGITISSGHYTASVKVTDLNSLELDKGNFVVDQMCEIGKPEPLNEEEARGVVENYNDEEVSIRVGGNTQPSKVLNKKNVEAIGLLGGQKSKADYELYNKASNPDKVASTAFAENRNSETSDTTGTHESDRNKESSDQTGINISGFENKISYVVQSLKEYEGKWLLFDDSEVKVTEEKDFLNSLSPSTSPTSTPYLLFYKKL
Summary of the method: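 USP1/UAF1 complex (1nM) preincubated with compound 15 min at room temperature, then Ub-Rho substrate (150nM final) added. Fluorescence read kinetically at 480/540 nm, 6 reads every 60 seconds. Buffer: 50mM HEPES pH 7.8, 0.5mM EDTA, 0.1 mg/ml BSA, 1mM TCEP, 0.01% Tween-20.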
On the % scale 0 is the no-effect control and ±100 the full control effect.

Activity change, negative = inhibition, inactive:
COc1cc2cc[n+]3cc4c(OC)c(OC)ccc4cc3c2cc1OC 3.63%
COc1cc(-c2cc(=O)c3c(O)c(OC)c(OC)c(OC)c3o2)cc(OC)c1OC 0.614%
CC1(C)CC2C1CCC1(C)OC2(C)CCC1O (stereo not given) -12.8%
O=C(CCc1ccc(O)cc1)c1c(O)cc(O)cc1O[C@H]1OC(CO)C(O)C(O)C1O (stereo not given in full) -7.74%
CC1(C)C[C@@H]2C(=O)CCC3O[C@@]3(C)CCC21 (stereo not given in full) -5.3%
CC(=O)OC1CC(OC(C)=O)[C@]2(C)C(CC(=O)[C@]3(C)C2CC[C@@]2(C)C(C(=O)O)OC(=O)C4OC423)C1(C)C (stereo not given in full) -6.74%
CC(C)=CCc1c(O)cc2oc(C)cc(=O)c2c1O -11.3%
COc1ccc2c(=O)c(CC(=O)O)coc2c1 -2.3%
CC(CCC(=O)O)C1CCC2C3CC[C@H]4CC(O)CC[C@@]4(C)C3CC(O)[C@]12C (stereo not given in full) -8.58%
CC1(C)OC2CC3C4CC(F)C5=CC(=O)C=C[C@@]5(C)[C@@]4(F)C(O)C[C@@]3(C)[C@]2(C(=O)CO)O1 (stereo not given in full) -5.93%
C=C1C(=O)OC2CC1C(OC(C)=O)CC(C)=CCCC(C)=CCC[C@@]2(C)O (stereo not given in full) -10.8%
Oc1ccc(C2Oc3cc(O)cc(O)c3CC2O)cc1 (stereo not given) -8.99%
O=c1cc(-c2ccc(O)cc2)oc2cc(O)ccc12 -13.1%
S=c1ccss1 -14.2%
COC(=O)CC1C(C)(C)C2(O)OC34CC2C(=O)[C@@]1(C)C3CC[C@]1(C)C4=CC(=O)OC1c1ccoc1 (stereo not given in full) -11.4%
COc1ccc(C(=O)c2ccc(O)cc2)c(O)c1O -9.76%
COc1cccc(O)c1O -10.5%
O=C(/C=C/c1ccccc1)c1ccc(O)cc1 -7.25%
CCOC(=O)c1c(C)cc(O)c(C=O)c1O -11.9%
COc1ccc(-c2coc3c(O)c(OC)ccc3c2=O)cc1 -4.89%
CC1(C)OC2CC3C4CCC5=CC(=O)C=C[C@@]5(C)[C@]4(F)C(O)C[C@@]3(C)[C@]2(C(=O)CO)O1 (stereo not given in full) -3.61%
COC(=O)/C(C)=C/CC12OC(C)(C)C3CC(C=C4C(=O)c5cc6c(c(CCC(C)(C)Cl)c5OC431)OC1(C)CCC(=C(C)C)C6C1)C2=O (stereo not given) -6.6%
CC(N)C(O)c1cccc(O)c1 (stereo not given) -7.98%
CC(=O)OCC1OC(n2c(Br)nc3c(=O)[nH]c(N)nc32)C(OC(C)=O)C1OC(C)=O (stereo not given) -3.4%
C[C@]12CCC3c4ccc(OC(=O)c5ccccc5)cc4CCC3C1CCC2=O (stereo not given in full) -10.9%
CCOC(=O)CCC(=O)O[C@H]1C(O[C@@H]2C(C)[C@H](O[C@H]3C[C@@](C)(OC)C(O)C(C)O3)C(C)C(=O)OC(CC)[C@@](C)(O)C(O)[C@H](C)C(=O)C(C)C[C@]2(C)O)OC(C)CC1N(C)C (stereo not given in full) -2.73%
CC1(C)C(=O)C2C[C@]3(O)C4=CC(=O)OC(c5ccoc5)[C@]4(C)CCC3[C@](C)(C2=O)C1CC(=O)O (stereo not given in full) -8.31%
COc1cc(OC)c(C(C)=O)c(O)c1C -4.13%
CC(=O)OC1CC2C(C)(C)C(=O)[C@@H]3OC3[C@@]2(C)C2CC[C@]3(C)C(=CC(=O)OC3c3ccoc3)[C@]12C (stereo not given in full) -12.8%
CC1(C)CCC2(C(=O)O)CC[C@]3(C)C(=CCC4[C@]5(C)CCC(O)C(C)(C)C5C(O)C[C@]43C)C2C1 (stereo not given in full) -4.83%
CC1(C)CC2/C(CO)=C/C=C/[C@](C)(O)CC[C@]21O (stereo not given in full) -6.45%
COc1c(O)cc2c(-c3ccccc3)cc(=O)oc2c1OC -7.33%
COC(=O)CC1C(C)(C)C(OC(C)=O)C2CC3=C4CC(=O)OC(c5ccoc5)[C@]4(C)CCC3[C@@]1(C)C2=O (stereo not given in full) -10.6%
Oc1ccc2c(c1)OC(c1ccc(O)c(O)c1)C(O)C2 (stereo not given) -11.6%
C#C[C@]1(O)CCC2C3CCC4=Cc5oncc5C[C@@]4(C)C3CC[C@@]21C (stereo not given in full) -7.95%
CC(=O)OC1CC2C(C)(C)C=CC(=O)[C@@]2(C)C2CC[C@@]3(C)C(c4ccoc4)OC(=O)C4OC43[C@]12C (stereo not given in full) -13.1%
CC(=O)OCC(=O)[C@@]12OC(C)(C)OC1CC1C3CC(F)C4=CC(=O)C=C[C@@]4(C)[C@@]3(F)C(O)C[C@]12C (stereo not given in full) -12.5%
CC1(C)CCCC2(C)C3C(O)CC2(C)C(O)C31 (stereo not given) -10.3%
C=C1C[C@@]23C[C@@]1(O)CCC2[C@@]12C=CC(O)[C@](C)(C(=O)O1)C2C3C(=O)O (stereo not given in full) -3.23%
CC(Oc1ccccc1)C(=O)NC1C(=O)N2C(C(=O)O)C(C)(C)S[C@@H]12 (stereo not given in full) -5.55%
